The supplement of paper PMC10849652
The full data set covers some 8,800 targets. This sample favours those with a hit. About 0.5% of all pairs of compound and target were hits. Values without a mark were called inactive.

Tests used:
Test in all cases: log2 fold change, soluble protein after heating vs DMSO (PISA); higher = thermal stabilisation; K562 lysate, 10 uM; active = over 0.2 and 3.5 SD of the protein, either way, in both replicates (recomputed)
ibrutinib = compound: C=CC(=O)N1CCC[C@@H](n2nc(-c3ccc(Oc4ccccc4)cc3)c3c(N)ncnc32)C1 [ibrutinib]
Procedure, shortened: (§1)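 Dounce homogenisation of K562 pellets in PBS pH 7.4 with 1 mM MgCl2 produced a crude extract, used at 1 mg/mL protein. Exposure to 10 μM compound lasted 30 min, and aliquots were then heated for 3 min across 48°C-58°C, pooled and brought to 0.5% NP-40 at 4°C. The supernatant after 21,000xg for 90 min was quantified by TMTpro 16plex LC-MS/MS with channel sums equalised. Duplicate values are given as log-two fold change in thermal stability relative to solvent controls.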

[1] = compound: CC(=O)c1cnc2ccc(-c3cc(Cl)c(O)c(Cl)c3)nc2c1N[C@H]1CC[C@H](CN(C)C)CC1
Procedure, shortened: as §1

ralimetinib = compound: CC(C)(C)Cn1c(N)nc2ccc(-c3[nH]c(C(C)(C)C)nc3-c3ccc(F)cc3)nc21 [ralimetinib]
Procedure, shortened: as §1

[2] = compound: CC(C)(O)CC(=O)NCCn1ccc2ncnc(Nc3ccc(Oc4cccc(C(F)(F)F)c4)c(Cl)c3)c21
Procedure, shortened: as §1

[3] = compound: CC(C)C1=C2N=C(C=C(N2N=C1)NCC3=CC=CC=C3)NCCCCCCN
Procedure, shortened: as §1

[4] = compound: CC1=C(C(CC(=O)N1)C2=CC=C(C=C2)C(F)(F)F)C(=O)NC3=C(C=C4C(=C3)C=NN4)F
Procedure, shortened: as §1

[5] = compound: CC1=C(C2=C(C=C1)C(=O)C3=CC=CC=C3N2CCCN)C
Procedure, shortened: as §1

[6] = compound: CC1=C(C=C(C=C1)NC(=O)C2=CC(=CC=C2)C(C)(C)C#N)NC3=CC4=C(C=C3)N=CN(C4=O)C
Procedure, shortened: as §1

[7] = compound: CC1=C(C=C(C=C1)NC(=O)C2=CC(=CC=C2)N(C)C)NC(=O)C3=CC=C(C=C3)O
Procedure, shortened: as §1

[8] = compound: CC1=CC=C(C=C1)SC2=C3C=C(SC3=CN=C2)C(=O)N
Procedure, shortened: as §1

vemurafenib = compound: CCCS(=O)(=O)Nc1ccc(F)c(C(=O)c2c[nH]c3ncc(-c4ccc(Cl)cc4)cc23)c1F [vemurafenib]
Procedure, shortened: as §1

[9] = compound: CCCS(=O)(=O)Nc1ccc(F)c(C(=O)c2c[nH]c3ncc(Cl)cc23)c1F
Procedure, shortened: as §1

barasertib = compound: CCN(CCCOc1ccc2c(Nc3cc(CC(=O)Nc4cccc(F)c4)[nH]n3)ncnc2c1)CCOP(=O)(O)O [barasertib]
Procedure, shortened: as §1

[10] = compound: CC[C@@H]1C(=O)N(C)c2cnc(Nc3ccc(C(=O)NC4CCN(C)CC4)cc3OC)nc2N1C1CCCC1
Procedure, shortened: as §1

volasertib = compound: CC[C@@H]1C(=O)N(C)c2cnc(Nc3ccc(C(=O)N[C@H]4CC[C@H](N5CCN(CC6CC6)CC5)CC4)cc3OC)nc2N1C(C)C [volasertib]
Procedure, shortened: as §1

[11] = compound: CCn1c(C(=O)N(C2CC2)C2CC2)cc2c3c(ncn3C)c(Nc3cc(C)n(C)n3)nc21
Procedure, shortened: as §1

[12] = compound: CCn1cc(-c2ccnc3[nH]c(-c4cccc(CN(C)C)c4)cc23)c(-c2ccc(NC(=O)N(C)C)cc2)n1
Procedure, shortened: as §1

[13] = compound: CN1CCC(CNc2ccc3ncc(-c4cccc(OC(F)(F)F)c4)n3n2)CC1
Procedure, shortened: as §1

saracatinib = compound: CN1CCN(CCOc2cc(OC3CCOCC3)c3c(Nc4c(Cl)ccc5c4OCO5)ncnc3c2)CC1 [saracatinib]
Procedure, shortened: as §1

sotrastaurin = compound: CN1CCN(c2nc(C3=C(c4c[nH]c5ccccc45)C(=O)NC3=O)c3ccccc3n2)CC1 [sotrastaurin]
Procedure, shortened: as §1

Chain of UniProt Q9BVQ7 (Q9BVQ7 whole entry, looked up): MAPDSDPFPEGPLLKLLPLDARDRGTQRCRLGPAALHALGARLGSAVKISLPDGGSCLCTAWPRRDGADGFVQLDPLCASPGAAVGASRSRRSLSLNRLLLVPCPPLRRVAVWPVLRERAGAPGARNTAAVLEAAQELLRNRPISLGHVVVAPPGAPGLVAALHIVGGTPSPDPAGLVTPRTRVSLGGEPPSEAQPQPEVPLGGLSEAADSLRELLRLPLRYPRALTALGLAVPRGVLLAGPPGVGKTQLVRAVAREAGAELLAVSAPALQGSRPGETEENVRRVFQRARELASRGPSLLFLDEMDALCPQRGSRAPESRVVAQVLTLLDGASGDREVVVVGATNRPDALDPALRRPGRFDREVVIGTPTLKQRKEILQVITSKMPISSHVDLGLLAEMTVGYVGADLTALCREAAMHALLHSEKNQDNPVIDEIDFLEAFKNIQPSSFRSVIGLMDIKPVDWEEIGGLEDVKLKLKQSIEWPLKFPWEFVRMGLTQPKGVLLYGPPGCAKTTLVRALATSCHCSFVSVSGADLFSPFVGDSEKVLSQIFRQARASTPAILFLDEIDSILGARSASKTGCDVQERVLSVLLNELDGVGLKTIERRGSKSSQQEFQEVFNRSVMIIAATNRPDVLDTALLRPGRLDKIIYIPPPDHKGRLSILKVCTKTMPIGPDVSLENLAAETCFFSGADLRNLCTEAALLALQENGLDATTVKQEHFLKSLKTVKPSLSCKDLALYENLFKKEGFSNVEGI
Chain of UniProt Q9NTJ3 (Q9NTJ3 whole entry, looked up): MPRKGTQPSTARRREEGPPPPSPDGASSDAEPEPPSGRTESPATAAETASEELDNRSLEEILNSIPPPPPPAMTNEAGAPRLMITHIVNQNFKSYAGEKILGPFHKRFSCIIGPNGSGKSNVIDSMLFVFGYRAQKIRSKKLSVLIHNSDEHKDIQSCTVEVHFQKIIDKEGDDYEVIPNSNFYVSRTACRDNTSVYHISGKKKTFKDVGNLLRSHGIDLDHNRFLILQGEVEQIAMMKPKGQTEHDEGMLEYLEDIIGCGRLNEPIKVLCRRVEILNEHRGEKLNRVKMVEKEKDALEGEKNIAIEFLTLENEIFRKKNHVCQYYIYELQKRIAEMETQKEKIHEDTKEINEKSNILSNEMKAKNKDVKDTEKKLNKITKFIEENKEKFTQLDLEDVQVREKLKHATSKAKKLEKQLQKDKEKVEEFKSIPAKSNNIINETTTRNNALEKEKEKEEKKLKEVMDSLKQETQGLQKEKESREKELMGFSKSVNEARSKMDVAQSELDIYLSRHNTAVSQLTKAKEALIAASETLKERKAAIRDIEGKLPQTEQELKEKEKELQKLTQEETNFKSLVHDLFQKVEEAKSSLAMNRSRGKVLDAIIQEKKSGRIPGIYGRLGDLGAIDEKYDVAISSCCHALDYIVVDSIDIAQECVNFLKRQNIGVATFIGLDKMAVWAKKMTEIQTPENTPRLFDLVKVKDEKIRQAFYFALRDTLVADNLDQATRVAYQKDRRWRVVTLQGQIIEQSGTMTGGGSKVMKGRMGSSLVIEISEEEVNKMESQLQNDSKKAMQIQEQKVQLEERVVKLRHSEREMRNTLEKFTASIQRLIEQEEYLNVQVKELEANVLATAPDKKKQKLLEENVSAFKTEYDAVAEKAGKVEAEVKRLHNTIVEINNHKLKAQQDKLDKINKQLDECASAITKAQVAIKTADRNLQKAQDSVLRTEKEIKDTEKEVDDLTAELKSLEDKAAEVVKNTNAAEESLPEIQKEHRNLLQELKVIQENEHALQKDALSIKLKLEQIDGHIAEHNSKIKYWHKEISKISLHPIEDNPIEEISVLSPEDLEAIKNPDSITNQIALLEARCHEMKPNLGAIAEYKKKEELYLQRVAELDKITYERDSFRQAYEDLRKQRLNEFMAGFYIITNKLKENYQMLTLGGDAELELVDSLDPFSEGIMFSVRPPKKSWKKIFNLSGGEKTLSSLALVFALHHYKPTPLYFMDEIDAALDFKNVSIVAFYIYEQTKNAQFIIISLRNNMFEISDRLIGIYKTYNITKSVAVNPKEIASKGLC
Chain of UniProt O43805 (O43805 whole entry, looked up): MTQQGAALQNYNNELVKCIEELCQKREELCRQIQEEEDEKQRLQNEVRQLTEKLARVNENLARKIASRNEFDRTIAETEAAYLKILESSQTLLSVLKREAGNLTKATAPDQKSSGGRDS
Chain of UniProt P08047 (P08047 whole entry, looked up): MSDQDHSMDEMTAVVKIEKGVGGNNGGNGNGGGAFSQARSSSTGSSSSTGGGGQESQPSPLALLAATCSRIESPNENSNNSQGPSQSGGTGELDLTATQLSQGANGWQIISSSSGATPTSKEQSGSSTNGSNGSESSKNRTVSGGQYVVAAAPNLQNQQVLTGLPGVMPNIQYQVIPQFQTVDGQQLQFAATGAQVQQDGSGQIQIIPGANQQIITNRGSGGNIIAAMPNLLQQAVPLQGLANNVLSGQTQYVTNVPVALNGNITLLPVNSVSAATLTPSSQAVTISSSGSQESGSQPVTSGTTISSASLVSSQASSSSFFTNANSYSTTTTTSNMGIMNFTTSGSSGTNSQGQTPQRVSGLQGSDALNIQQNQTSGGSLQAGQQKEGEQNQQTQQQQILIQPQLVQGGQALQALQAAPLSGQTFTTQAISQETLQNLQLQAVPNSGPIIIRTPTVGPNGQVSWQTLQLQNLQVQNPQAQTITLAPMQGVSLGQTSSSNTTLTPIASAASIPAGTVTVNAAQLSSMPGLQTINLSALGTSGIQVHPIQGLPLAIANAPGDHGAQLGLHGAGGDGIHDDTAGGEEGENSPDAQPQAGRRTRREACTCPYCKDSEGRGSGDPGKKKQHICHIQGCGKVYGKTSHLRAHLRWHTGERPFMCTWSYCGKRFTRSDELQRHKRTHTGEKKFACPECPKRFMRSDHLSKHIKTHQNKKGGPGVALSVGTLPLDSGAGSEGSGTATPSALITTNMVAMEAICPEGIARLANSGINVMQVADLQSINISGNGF
Chain of UniProt Q9BXP5 (Q9BXP5 whole entry, looked up): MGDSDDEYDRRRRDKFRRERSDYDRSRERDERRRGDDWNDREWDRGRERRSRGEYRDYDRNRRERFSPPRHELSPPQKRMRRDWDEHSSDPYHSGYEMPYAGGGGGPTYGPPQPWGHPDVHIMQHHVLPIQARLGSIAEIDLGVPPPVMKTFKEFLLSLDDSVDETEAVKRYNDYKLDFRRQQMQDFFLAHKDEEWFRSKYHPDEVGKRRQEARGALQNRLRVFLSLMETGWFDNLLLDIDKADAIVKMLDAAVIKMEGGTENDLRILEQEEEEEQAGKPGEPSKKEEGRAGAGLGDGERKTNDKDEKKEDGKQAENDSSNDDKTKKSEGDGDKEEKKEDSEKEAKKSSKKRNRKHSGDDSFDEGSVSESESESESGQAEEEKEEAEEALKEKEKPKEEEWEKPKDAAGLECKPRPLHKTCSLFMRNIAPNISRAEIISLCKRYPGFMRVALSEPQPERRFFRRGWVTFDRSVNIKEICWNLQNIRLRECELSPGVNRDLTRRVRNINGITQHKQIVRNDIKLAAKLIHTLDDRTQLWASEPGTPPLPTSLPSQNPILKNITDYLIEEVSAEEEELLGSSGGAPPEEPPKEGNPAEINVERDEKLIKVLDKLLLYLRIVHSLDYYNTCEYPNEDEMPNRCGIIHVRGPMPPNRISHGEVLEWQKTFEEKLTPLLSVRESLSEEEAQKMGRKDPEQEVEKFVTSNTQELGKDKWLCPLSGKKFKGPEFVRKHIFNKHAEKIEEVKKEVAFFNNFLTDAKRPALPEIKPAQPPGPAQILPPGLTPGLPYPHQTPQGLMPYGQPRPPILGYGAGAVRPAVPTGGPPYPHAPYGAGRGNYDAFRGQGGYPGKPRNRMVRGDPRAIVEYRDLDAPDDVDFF
Chain of UniProt P62306 (P62306 whole entry, looked up): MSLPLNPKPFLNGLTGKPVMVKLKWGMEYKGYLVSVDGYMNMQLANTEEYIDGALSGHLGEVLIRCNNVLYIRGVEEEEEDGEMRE
Chain of UniProt Q9BXS9 (Q9BXS9 whole entry, looked up): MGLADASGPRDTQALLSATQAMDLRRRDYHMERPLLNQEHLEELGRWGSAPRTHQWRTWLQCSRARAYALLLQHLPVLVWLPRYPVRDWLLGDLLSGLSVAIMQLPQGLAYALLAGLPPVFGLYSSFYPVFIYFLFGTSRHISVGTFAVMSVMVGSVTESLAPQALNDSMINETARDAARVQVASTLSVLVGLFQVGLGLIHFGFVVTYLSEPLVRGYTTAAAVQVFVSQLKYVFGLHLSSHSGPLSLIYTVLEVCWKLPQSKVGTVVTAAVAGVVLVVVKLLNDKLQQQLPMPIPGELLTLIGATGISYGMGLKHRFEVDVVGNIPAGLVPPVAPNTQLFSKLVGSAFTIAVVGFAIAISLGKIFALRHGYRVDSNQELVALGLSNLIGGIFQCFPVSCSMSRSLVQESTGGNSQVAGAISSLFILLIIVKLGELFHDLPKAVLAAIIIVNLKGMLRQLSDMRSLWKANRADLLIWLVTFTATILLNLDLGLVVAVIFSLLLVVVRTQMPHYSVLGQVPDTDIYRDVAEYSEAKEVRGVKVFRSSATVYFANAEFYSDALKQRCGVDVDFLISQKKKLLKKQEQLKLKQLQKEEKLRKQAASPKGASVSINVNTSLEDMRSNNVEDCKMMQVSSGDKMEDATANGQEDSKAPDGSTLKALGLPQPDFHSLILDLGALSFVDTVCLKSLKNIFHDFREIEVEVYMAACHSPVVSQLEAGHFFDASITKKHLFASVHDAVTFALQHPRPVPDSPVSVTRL

Row | Target | log2 fold change (ibrutinib) | log2 fold change [1] | log2 fold change (ralimetinib) | log2 fold change [2] | log2 fold change [3] | log2 fold change [4] | log2 fold change [5] | log2 fold change [6] | log2 fold change [7] | log2 fold change [8] | log2 fold change (vemurafenib) | log2 fold change [9] | log2 fold change (barasertib) | log2 fold change [10] | log2 fold change (volasertib) | log2 fold change [11] | log2 fold change [12] | log2 fold change [13] | log2 fold change (saracatinib) | log2 fold change (sotrastaurin)
1 | SP1 (UniProt P08047) | 0.04 | 0.017 | -0.018 | -0.049 | -0.103 | -0.013 | 0.061 | 0.22 | 0.017 | -0.027 | -0.115 | 0.056 | 0.045 | 0.015 | 0.043 | -0.008 | -0.061 | 0.019 | 0.037 | -0.154
2 | TARBP1 (UniProt Q13395) | -0.021 | 0.036 | 0.162 | 0.03 | -0.051 | -0.027 | -0.077 | 0.002 | 0.035 | -0.036 | 0.019 | -0.004 | 0.02 | 0.025 | -0.032 | -0.047 | -0.053 | -0.034 | -0.055 | 0.038
3 | SPATA5L1 (UniProt Q9BVQ7) | -0.007 | 0.02 | 0.037 | -0.054 | 0.018 | -0.004 | -0.052 | -0.007 | 0.026 | -0.008 | 0.03 | 0.015 | 0.052 | -0.058 | -0.135 | 0.014 | -0.023 | 0.012 | 0.024 | 0.015
4 | SLC26A6 (UniProt Q9BXS9) | -0.242 | 0.018 | 0.019 | -0.056 | -0.05 | -0.157 | -0.022 | 0.017 | 0.033 | -0.056 | 0.106 | 0.086 | 0.421 (active) | 0.055 | 0.008 | 0.017 | -0.095 | 0.036 | -0.126 | 0.005
5 | SNRPF (UniProt P62306) | -0.027 | -0.013 | -0.024 | -0.072 | -0.004 | 0.015 | -0.137 | 0.018 | 0.028 | -0.082 | 0.023 | 0.002 | 0.045 | 0.067 | 0.032 | -0.051 | -0.35 (active) | 0.24 | -0.044 | 0.042
6 | SRRT (UniProt Q9BXP5) | 0.013 | 0 | 0.026 | 0.006 | -0.01 | -0.024 | -0.012 | -0.008 | 0.043 | -0.001 | 0.012 | 0.012 | -0.008 | -0.039 | -0.08 | 0.042 | 0.061 | -0.1 | -0.016 | 0.02
7 | SMC4 (UniProt Q9NTJ3) | -0.002 | -0.005 | -0.015 | -0.012 | -0.009 | -0.006 | 0.002 | -0.016 | 0.023 | 0.013 | 0.002 | 0.001 | 0.022 | -0.059 | -0.041 | 0.006 | 0.053 | -0.118 | 0.015 | 0.012
8 | SSNA1 (UniProt O43805) | 0.187 | 0.017 | -0.049 | 0.012 | 0.003 | -0.012 | -0.026 | 0.013 | 0.02 | -0.024 | -0.067 | -0.022 | 0.134 | 0.075 | 0.027 | 0.016 | -0.005 | -0.002 | 0.013 | 0.004
